Here are results for 98 molecules from paper PMC4336329 (PLoS ONE, 2015).

The campaign covered roughly 310,000 compounds. About 14,000 (4.5%) showed an effect of 50% or more. Effects have a minus sign here. Only a selection was taken, and strong results are over-represented in it overall.
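Further: peak tail current of the secondary pulse compared with the same well before compound.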

Chain of human ether-à-go-go-related gene (hERG) potassium channel (Q12809 whole entry, looked up): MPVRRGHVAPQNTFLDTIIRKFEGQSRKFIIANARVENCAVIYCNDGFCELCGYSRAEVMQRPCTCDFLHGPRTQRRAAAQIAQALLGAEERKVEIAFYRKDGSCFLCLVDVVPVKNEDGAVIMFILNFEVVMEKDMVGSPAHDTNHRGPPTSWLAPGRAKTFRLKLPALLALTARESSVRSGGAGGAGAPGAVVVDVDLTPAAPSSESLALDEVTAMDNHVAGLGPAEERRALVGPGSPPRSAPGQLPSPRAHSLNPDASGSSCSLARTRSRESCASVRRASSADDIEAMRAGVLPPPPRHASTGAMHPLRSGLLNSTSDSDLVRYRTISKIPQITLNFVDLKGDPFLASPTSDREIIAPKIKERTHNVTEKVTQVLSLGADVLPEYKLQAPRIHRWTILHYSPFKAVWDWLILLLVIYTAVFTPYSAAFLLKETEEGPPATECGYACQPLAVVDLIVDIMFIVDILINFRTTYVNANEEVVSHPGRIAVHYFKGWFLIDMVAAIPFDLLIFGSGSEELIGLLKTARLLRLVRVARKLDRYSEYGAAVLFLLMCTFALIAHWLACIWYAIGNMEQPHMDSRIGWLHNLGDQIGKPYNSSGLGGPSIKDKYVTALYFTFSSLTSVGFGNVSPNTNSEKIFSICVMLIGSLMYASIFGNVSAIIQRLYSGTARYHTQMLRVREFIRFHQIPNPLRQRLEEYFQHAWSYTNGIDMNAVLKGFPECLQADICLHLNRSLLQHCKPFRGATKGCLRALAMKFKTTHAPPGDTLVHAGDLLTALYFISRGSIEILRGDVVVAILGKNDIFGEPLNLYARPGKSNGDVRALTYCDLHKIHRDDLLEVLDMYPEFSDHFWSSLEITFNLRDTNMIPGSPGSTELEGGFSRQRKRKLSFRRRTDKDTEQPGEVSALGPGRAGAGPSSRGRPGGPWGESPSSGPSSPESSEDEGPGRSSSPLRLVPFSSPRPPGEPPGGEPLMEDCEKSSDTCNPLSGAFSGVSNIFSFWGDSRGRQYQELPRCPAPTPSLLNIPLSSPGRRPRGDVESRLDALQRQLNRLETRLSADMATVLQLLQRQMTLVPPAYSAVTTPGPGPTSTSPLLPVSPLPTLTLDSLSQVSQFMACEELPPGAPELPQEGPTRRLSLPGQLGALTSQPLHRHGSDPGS

The experiment concerns the target human ether-à-go-go-related gene (hERG) potassium channel (human, UniProt Q12809). Kind of experiment: primary screen, population patch clamp on CHO cells stably expressing hERG; higher = less effect of the substance.
As for `CCC1=C(OC(=O)N(CC)CC)N2C(=O)OC(=NCCc3c[nH]c4ccccc34)[C@]2(C)[C@H]2C1=CC[C@H]1C(=O)N(CC)C(=O)[C@H]12`, the “hERG current change (%, negative = inhibition) at 10uM” value was -9.68%. Under `Cc1ccc(NS(=O)(=O)c2ccc3oc(=O)ccc3c2)cc1Cl` stands 3.79%. The result for `COc1cccc(C2=NOC(C(=O)Nc3ccc(OC)c(OC)c3)C2)c1` (centres unmarked) reads -11.8%; that for `Cc1ccccc1CCNC(=O)C1CCCN(c2cnccn2)C1` (centres unmarked), -0.76%. Turning to `COc1ccc(Cn2nnnc2C(c2cc3cccc(C)c3[nH]c2=O)N2CCN(C)CC2)cc1` (centres unmarked), the “hERG current change (%, negative = inhibition) at 10uM” value is listed as 29.6%. With `CCOC(=O)COc1ccc2c(c1)C(=O)CC1(CCN(C(C)=O)CC1)O2`, the “hERG current change (%, negative = inhibition) at 10uM” value was -19.7%. Under `C=C(C)Cn1c(SCCCO)nc2c1c(=O)[nH]c(=O)n2C` stands -4.83%; under `COc1cc(CN2CCN(c3ccccc3F)CC2)cc(OC)c1O`, -26.4%; under `OCCC1CN(Cc2cccc(F)c2F)CCN1CCc1ccccc1` (centres unmarked), -55.3%.

For the molecule `CC(=O)c1cccc(NC(=O)CN2CCN(S(=O)(=O)/C=C/c3ccccc3)CC2)c1`, the “hERG current change (%, negative = inhibition) at 10uM” value was -53.9%. As to `COc1ccccc1CCC(=O)Nc1cc(S(=O)(=O)N2CCCCC2)ccc1N1CCN(C)CC1`, the “hERG current change (%, negative = inhibition) at 10uM” value is reported as -26.5%. The result for `CN(C)CCNC(=O)c1cc2c(s1)-c1ccc(Cl)cc1SC2` reads -81.1%; that for `Cc1ccc2c(c1)c1c(n2C)C(C(N)=O)CCC1` (centres unmarked), -19.5%. Consider `COc1ccccc1-n1cnc2cc(NS(=O)(=O)c3ccc(Br)cc3)ccc21`, for which the “hERG current change (%, negative = inhibition) at 10uM” value was -3.3%. The result for `O=C(Cc1ccccc1)N1CCN(CC2CC=CCC2)CC1` (centres unmarked) reads -3.05%; that for `N=c1ccccn1CC(O)COc1ccccc1` (centres unmarked), -3.09%; that for `O=C(CCC(=O)N1CCN(c2ccc(F)cc2)CC1)c1ccc(Cl)cc1`, -55.8%. As to `Cc1ccccc1Nc1nc(N)nc(CN2CCN(c3ccccn3)CC2)n1`, the “hERG current change (%, negative = inhibition) at 10uM” value is recorded as -66.6%. With `O=C(Nc1cccc(F)c1)c1cc(S(=O)(=O)NCCC2=CCCCC2)ccc1F`, the “hERG current change (%, negative = inhibition) at 10uM” value was 17.4%. The result for `O=S(=O)(c1ccc(Br)cc1)c1nc(-c2ccccc2)oc1N1CCOCC1` reads -30.7%; that for `Cc1ccc(OCc2nc(C#N)c(N3CCCC3)o2)cc1`, -62.8%. Take `Cc1ccc(-n2cc(CN(C)CCc3cn[nH]c3)c(-c3cccc(C)c3)n2)cc1`: the “hERG current change (%, negative = inhibition) at 10uM” value was -68%. The result for `CCN(CC)CCNC(=O)c1ccc(NC(=O)C2CCN(c3ncnc4sc(C)c(C)c34)CC2)cc1` reads -29.8%; that for `COc1ccc(-c2sc(Nc3ccccc3)n[n+]2-c2ccc(F)cc2)cc1Br.[Cl-]`, 4.03%. For the molecule `O=C(c1ccc(S(=O)(=O)Nc2ccccc2F)cc1)N1CCCCCC1`, the “hERG current change (%, negative = inhibition) at 10uM” value was 2.93%. The result for `C/C(=N\NC(=O)c1cc(-c2cccc([N+](=O)[O-])c2)n[nH]1)c1ccc(F)cc1` reads 8.28%; that for `Cc1ccc(CNc2nc(-c3cccnc3)nc3ccccc23)cc1`, 8.72%.

As to `S=c1[nH]nc(-c2ccccc2)n1/N=C/c1c[nH]c2ccccc12`, the “hERG current change (%, negative = inhibition) at 10uM” value is given as 12.1%. The result for `CCc1ccc(NC(=O)CSc2nc3ccccc3c(=O)n2CCCN2CCC(C)CC2)cc1` reads -67.2%; that for `O=C(NCc1ccc2c(c1)OCO2)C1CCCN1C(=O)Nc1cccc(Cl)c1` (centres unmarked), -25.4%; that for `CC(Sc1ncnc2ccccc12)C(=O)Nc1ccc2c(c1)OCCO2` (centres unmarked), 5.25%. The result for `O=C1CC(N2CCN(c3ccccn3)CC2)C(=O)N1c1ccc(F)cc1` (centres unmarked) reads 14.7%. On to `COC(=O)C(C)(C(=O)OC)c1ccccc1[N+](=O)[O-]`, for which the “hERG current change (%, negative = inhibition) at 10uM” value is on record as 7.93%. With `CCOc1cc(C(=S)N2CCCC2)ccc1OC(=O)Cc1ccc(F)cc1`, the “hERG current change (%, negative = inhibition) at 10uM” value stood at 7.36%. In the case of `COc1ccc(CNC(=O)C2=CC(c3ccc(OC)c(OC)c3)=NS(=O)(=O)N2C)cc1`, the “hERG current change (%, negative = inhibition) at 10uM” value stood at -21.8%. `O=C(CSc1nnc(-c2cccnc2)n1Cc1ccccc1)NCc1ccccc1`: the “hERG current change (%, negative = inhibition) at 10uM” value is -14.1%. For the molecule `Cc1c(NC(=O)C2CCN(S(=O)(=O)c3ccccc3)CC2)c(=O)n(-c2ccccc2)n1C`, the “hERG current change (%, negative = inhibition) at 10uM” value is 4.47%. Under `O=C(C[n+]1ccccc1)Nc1c(Cl)cc(Cl)cc1Cl.[Cl-]` stands 13.1%; under `Cc1ccc(-n2c3c(cc(C(=O)NCc4ccco4)c2=O)C(=O)CCC3)cc1`, -53.8%; under `COc1ccc(NC(=S)NCCN2CCOCC2)cc1`, 21.7%. With `CC(C)C[C@H](NC(=O)c1nc[nH]c1C(=O)NCc1ccc(CNC(=O)OC(C)(C)C)cc1)C(=O)OCc1ccccc1`, the “hERG current change (%, negative = inhibition) at 10uM” value is recorded as 2.91%. As for `O=C1C=C(c2ccc3c(c2)OCO3)C[C@@H](c2ccc3c(c2)OCO3)C1`, the “hERG current change (%, negative = inhibition) at 10uM” value is 10.9%.

Consider `Cc1nn(C(C)C)c(C)c1CN1CCCC(C(=O)c2cccc(OC(C)C)c2)C1` (centres unmarked), for which the “hERG current change (%, negative = inhibition) at 10uM” value is -39.6%. For the molecule `COc1cccc(C(=O)C2CCCN(Cc3cn(C)nc3-c3ccccc3)C2)c1` (centres unmarked), the “hERG current change (%, negative = inhibition) at 10uM” value was -68.8%.

On to `CCCC(=O)Nc1cccc(NC(=O)c2ccc3c(c2)OCO3)c1`, for which the “hERG current change (%, negative = inhibition) at 10uM” value was -52.3%.

Consider `CN1CCN(S(=O)(=O)c2cccc(C(=O)Nc3cc(C(F)(F)F)ccc3N3CCCC3)c2)CC1`, for which the “hERG current change (%, negative = inhibition) at 10uM” value is -1.41%. Under `CC(=O)Nc1ccc(NC(=O)c2c(-c3ccccc3Cl)noc2C)cc1` stands 5.89%; under `CCOC(=O)c1c(NC(=O)CSc2nnc(-c3ccccc3C)n2C)sc(C(C)=O)c1C`, -63%; under `CC1CCN(S(=O)(=O)c2ccc(C(=O)NC3CCS(=O)(=O)C3)cc2)CC1` (centres unmarked), -5.94%. Regarding `CC(C)(C)c1ccc(C(=O)Cn2cnnc2C#N)cc1`, the “hERG current change (%, negative = inhibition) at 10uM” value is on record as 3.7%.

Take `Cc1ccc(S(=O)(=O)N2CCN(c3cc4c(cc3[N+](=O)[O-])n(C)c(=O)n4C)CC2)cc1`: the “hERG current change (%, negative = inhibition) at 10uM” value is given as -4.2%. For the molecule `Cl.O=C1c2cccc3cccc(c23)C(=O)N1CC1CCN(CC(O)COCc2ccc3c(c2)OCO3)CC1` (centres unmarked), the “hERG current change (%, negative = inhibition) at 10uM” value was -75.3%. Turning to `COC(=O)c1cc(C(=O)OC)cc(N2C(=O)CC(NNC(=O)c3ccc(C)cc3)C2=O)c1` (centres unmarked), the “hERG current change (%, negative = inhibition) at 10uM” value is on record as -11.5%. In the case of `CC(C)c1nc(N2CCN(C(=O)c3ccccc3)CC2)c(C#N)c2c1COC(C)(C)C2`, the “hERG current change (%, negative = inhibition) at 10uM” value was -40.8%.

In the case of `Cc1ccc(S(=O)(=O)Nc2nc(CN3CCOCC3)nc3sc(C)c(C)c23)cc1`, the “hERG current change (%, negative = inhibition) at 10uM” value is given as -43%.

As for `O=C(Cc1cccs1)NCCn1ccc2ccccc21`, the “hERG current change (%, negative = inhibition) at 10uM” value was -6.95%. Under `Cc1cc(NC(=O)c2ccc(Br)c(S(=O)(=O)N3CCCC3)c2)no1` stands 0.115%; under `CCN(Cc1ccccc1)S(=O)(=O)c1cc(C(=O)NCC2CCCCC2)ccc1OC`, -9.52%; under `CCOC(=O)C1(CCc2ccccc2)CCN(C2Cc3ccccc3C2)CC1`, -64.8%. For the molecule `C[C@H](NC(=O)c1ccco1)C(=O)NC1CCCCCC1`, the “hERG current change (%, negative = inhibition) at 10uM” value is -0.515%. Under `CCOc1ccccc1NC(=O)C(Sc1nnc2ccccn12)c1ccccc1` (centres unmarked) stands -12.5%. As to `COc1ccc(C(=O)N(c2ccc(C)cc2)C2C=CS(=O)(=O)C2)cc1OC` (centres unmarked), the “hERG current change (%, negative = inhibition) at 10uM” value worked out at 9.79%.

With `COc1ccc(/C=N/NC(=O)c2ccccc2OCc2ccccc2)c(OC)c1`, the “hERG current change (%, negative = inhibition) at 10uM” value is listed as -53.8%. Under `C=CCNC(=O)c1ccc(CN(c2ccc(OCC)cc2)S(=O)(=O)c2ccc(C)cc2)cc1` stands -62%; under `Cc1ccccc1NC(=S)N(CCCN1CCCCC1)Cc1ccco1`, -45.4%; under `COc1ccc(CCNC(=O)C/C(C)=N/NC(=O)C23CC4CC(CC(C4)C2)C3)cc1OC`, 11.7%. Consider `O=C(N/N=C/c1ccncc1)NC12CC3CC(CC(C3)C1)C2`, for which the “hERG current change (%, negative = inhibition) at 10uM” value amounted to -26.6%. Under `CCCCCCc1nnc(N)s1` stands -0.995%. `COc1ccc(-c2cnc(SCCNC(=O)c3ccc4c(c3)OCO4)[nH]2)cc1`: the “hERG current change (%, negative = inhibition) at 10uM” value is -5.44%. As for `Cc1c(C)c2ccc(OCC(=O)NCCCn3ccnc3)c(C)c2oc1=O`, the “hERG current change (%, negative = inhibition) at 10uM” value is -32.7%. Under `CC1=C(C(=O)OCCBr)C(c2cccc3ccccc23)NC(=O)N1` (centres unmarked) stands 17.5%. For the molecule `CC(=O)Oc1ccc(/C=N/NC(=O)CCSc2ccccc2)cc1`, the “hERG current change (%, negative = inhibition) at 10uM” value amounted to -8.83%.

`COc1cccc(C(=O)Nc2cc(NC(=O)c3cccs3)ccc2C)c1OC`: the “hERG current change (%, negative = inhibition) at 10uM” value turned out to be -14%. As to `CC(=O)N1CCC(=NNC(=O)c2cc3ccccc3cc2O)CC1`, the “hERG current change (%, negative = inhibition) at 10uM” value was determined as 16.8%.

As to `c1cc(OCCCN2CCCCC2)ccc1CN1CCCCC1`, the “hERG current change (%, negative = inhibition) at 10uM” value is recorded as 14.1%.

Take `c1ccc(-c2nc(N3CCNCC3)nc3ccccc23)cc1`: the “hERG current change (%, negative = inhibition) at 10uM” value is -65.2%. On to `COc1ccc(N(CC(=O)N/N=C/c2ccccc2OC)S(=O)(=O)c2ccccc2)cc1`, for which the “hERG current change (%, negative = inhibition) at 10uM” value amounted to 19.9%. Under `COc1cc(NC(=O)c2ccccc2C)c(OC)cc1NC(=O)CN1CCOCC1` stands -7.78%; under `CCOc1ccc(C(=O)Nc2ccc3c(c2)OCCO3)cc1`, -1.74%; under `O=C1CC2(CCN(C(=O)COc3ccc(Cl)cc3)CC2)Oc2ccccc21`, -85.8%. With `COc1ccc(C(=O)N2CCN(CCc3ccccc3)CC2)cc1[N+](=O)[O-]`, the “hERG current change (%, negative = inhibition) at 10uM” value is recorded as -75.6%. `COc1cc(OC)c(OC)cc1CN1CCN(S(=O)(=O)c2ccc(F)cc2)CC1.O=C(O)C(=O)O`: the “hERG current change (%, negative = inhibition) at 10uM” value is -7.69%.

On to `Cc1c(C)n(CCCN(C)C)c2ncnc(NCc3ccccc3)c12`, for which the “hERG current change (%, negative = inhibition) at 10uM” value worked out at -13.9%. The result for `O=C(c1ccc2c3c(cccc13)C(=O)N(O)C2=O)N1CCCCC1` reads 12.4%; that for `CCN1CCCC1CN(Cc1cc2c(C)cc(C)cc2[nH]c1=O)C(=O)NC1CCCCC1` (centres unmarked), -76%. The result for `Cl.O=C(c1cc2ccccc2o1)N1CCN(Cc2ccccc2)CC1` reads -32.6%; that for `COc1ccc(/C=N/NC(=O)C(C)N(c2ccc(OC)cc2)S(C)(=O)=O)cc1` (centres unmarked), -8.54%; that for `COc1cccc(NC(=O)N2CCCC2C(=O)Nc2ccc3c(c2)OCO3)c1` (centres unmarked), 15.8%. Under `COc1ccc(CN2CCN(c3ccc(F)cc3)CC2)c(OC)c1OC` stands -70.2%; under `c1ccc(NC2=NCCN2CCCC2CCCCC2)cc1`, -47.6%; under `Cc1cccc(-c2nc(CN3CCCC(C(=O)NC4CCCCC4)C3)c(C)o2)c1` (centres unmarked), -60.4%.

In the case of `Cc1sc(/C=C2\C(=O)ON=C2c2ccccc2)cc1Br`, the “hERG current change (%, negative = inhibition) at 10uM” value came to 14.8%. Consider `N=C1/C(=C\c2coc3ccccc3c2=O)C(=O)N=C2SC(c3ccncc3)=NN12`, for which the “hERG current change (%, negative = inhibition) at 10uM” value is listed as -59%.

Take `CN1CCN(CC(=O)Nc2nc3ccccc3s2)CC1.O=CO`: the “hERG current change (%, negative = inhibition) at 10uM” value is on record as -5.53%. Under `CC1CCCC(C)N1C(=O)COC(=O)c1c[nH]c2ccccc12` (centres unmarked) stands -5.3%; under `CN(C)c1cc(-c2ccc(Br)cc2)oc(=O)c1Cl`, 15.5%; under `Cc1ccccc1C(=O)Nc1ccccc1N1CCCCC1`, 8.11%. The result for `O=C(NC(NC1CCS(=O)(=O)C1)C(=O)c1cccs1)c1ccccc1` (centres unmarked) reads -1.01%.
